# Measurements taken from PubChem BioAssay (NCATS).
# Records with an inconclusive call do not appear. Activity calls are given as the source filed them. Calls follow the shape of the dose curve; as a rule, active = well fitted activation curve with a large enough effect in the main read-out, with a control signal flat (not every such curve was filed as active); inconclusive = small, poorly fitted or top-dose-only effect, or effect the other way, or a change in a side signal; inactive = flat fitted curve, though single readings scatter.
# Molecular target: 3',5'-cyclic-AMP phosphodiesterase 4B (Homo sapiens) (UniProt Q07343)
# Sequence (Q07343 whole entry, looked up): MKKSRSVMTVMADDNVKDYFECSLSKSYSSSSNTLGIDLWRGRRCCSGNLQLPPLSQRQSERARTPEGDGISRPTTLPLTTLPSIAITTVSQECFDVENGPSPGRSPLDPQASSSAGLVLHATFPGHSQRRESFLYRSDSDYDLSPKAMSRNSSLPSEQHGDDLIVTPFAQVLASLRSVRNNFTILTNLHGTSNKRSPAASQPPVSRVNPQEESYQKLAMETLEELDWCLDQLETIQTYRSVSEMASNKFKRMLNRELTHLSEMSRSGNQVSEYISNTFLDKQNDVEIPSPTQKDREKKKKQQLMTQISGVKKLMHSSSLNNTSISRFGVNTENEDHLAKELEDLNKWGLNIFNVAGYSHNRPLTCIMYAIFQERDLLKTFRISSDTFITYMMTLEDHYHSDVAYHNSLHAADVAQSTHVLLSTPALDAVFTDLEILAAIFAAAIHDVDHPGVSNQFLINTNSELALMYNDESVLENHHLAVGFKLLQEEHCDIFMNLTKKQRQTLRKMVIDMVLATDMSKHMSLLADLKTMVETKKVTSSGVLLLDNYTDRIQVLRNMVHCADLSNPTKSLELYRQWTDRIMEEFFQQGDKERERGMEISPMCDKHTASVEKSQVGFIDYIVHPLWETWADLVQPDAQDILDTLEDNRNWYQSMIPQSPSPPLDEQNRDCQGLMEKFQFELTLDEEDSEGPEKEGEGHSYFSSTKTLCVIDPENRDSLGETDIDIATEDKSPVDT
# Test: qHTS Assay for Inhibitors of PDE-IV (AID 607)
# Settings: HEK293 ACTOne CNG channel cells, membrane potential fluorescence; series mostly up to 22.9 µM
# Excerpt: NIH Chemical Genomics Center [NCGC]
# NIH Molecular Libraries Screening Centers Network [MLSCN]
# The cyclic nucleotide phosphodiesterases (PDEs) are proteins that catalyze hydrolysis of 3', 5'-cyclic nucleotides, such as cyclic adenosine monophosphate (cAMP) and cyclic guanosine monophosphate (cGMP), to their corresponding 5'-nucleotide monophosphates. These enzymes play an important role in controlling cellular concentrations of cyclic nucleotides and have a central role in a variety of intracellular signaling events. cAMP PDEs are emerging as a promising class of drug targets in asthma and cardiovascular disease therapeutic areas.
# There are no commercially available cell-based screening assays for PDE inhibitors: currently biochemical assays are done using pure substrates (cAMP or cGMP) and purified recombinant PDE enzymes. As with other biochemical screens on intracellular targets, false positives and false negatives may result from issues involving cell membrane permeability, cellular metabolism, and the like.
# Here we report the development of a cell-based screening assay for cAMP phosphodiesterase (PDE) inhibitors. The assay is based on the BD ACTOne# technology (BD Biosciences) which utilizes a modified cyclic nucleotide-gated channel (CNG) to monitor intracellular cAMP changes in live cells. The CNG channel is localized on the plasma membrane, and opens when the intracellular cAMP level increases, resulting in ion flux and cell membrane depolarization. The influx of cations through the CNG channel can be quantified using membrane potential (MP) dyes. We modified the BD ACTOne technology to allow the detection of PDE inhibitors, and performed an inhibitor screen for PDE-IV, which is expressed endogenously in HEK293 cells. We optimized this assay in homogeneous 1536-well plate assay format for high throughput screening.
# NCGC Assay Protocol Summary:
# The medium contained 10% FBS (Invitrogen), 2 mM L-glutamine, and 250 ug/ml G418 (Cellgro) and 1 ug/ml puromycin (Clontech). ACTOneTM parental cells (BD Biosciences) were maintained in the same medium without puromycin.
# The activity of the CNG channel was measured by BD ACTOneTM membrane potential dye kit (BD Biosciences). Forskolin, a positive control for cAMP activation and RO 20-1724, a PDE inhibitor, were both purchased from Sigma and solublized in DMSO.
# Sequence,Parameter,Value,Description
# 1,Reagent,3 uL,1000 cells/well 1536 TC treated Black plate
# 3,Compound,0.5 uL,Kalypsys dispense RO 20-1724 100 uM final [A]
# 4,Reagent,3 uL,BD membrane potential dye
# 6,Compound,23 nL,Final concentration was 0.7nM to 22.9uM
# 8,Detector,EX 535 / EM 590 [B],Envision
# Footnotes: [A] The stock 2 mM RO 20-1724 PDE inhibitor was made in 10 % DMSO. Parental cell line received 10 uM forskolin + 100 uM RO. [B] Envsion settings: Bottom Excitation 535/20 nm top emission 590/20, gain of 150 and 5 flashes per well.
# Keywords: PDE, PDE-IV, cytotoxicity, flourescence, MLSMR, MLSCN, NIH Roadmap, qHTS, NCGC
row,SMILES,outcome
1,O=C(CCCN1CCC(n2c(=O)[nH]c3ccccc32)CC1)c1ccc(F)cc1,inactive
2,CC(C)[N+](C)(CCC(C(N)=O)(c1ccccc1)c1ccccc1)C(C)C,inactive
3,COc1ccc(C(=O)N2CCCC2=O)cc1,inactive
4,O=C(O)c1nn(Cc2ccc(Cl)cc2Cl)c2ccccc12,inactive
5,CN1[C@@H]2CC[C@H]1CC(OC(=O)c1cc(Cl)cc(Cl)c1)C2 (stereo partly drawn),inactive
6,COC(=O)C1=CCCN(C)C1,inactive
7,CCCCCCCCC(=O)NCc1ccc(O)c(OC)c1,inactive
8,COc1ccc(CN2CCNCC2)c(OC)c1OC,inactive
9,Oc1ccc2[nH]cc(CCCCN3CC=C(c4ccccc4)CC3)c2c1,inactive
10,c1ccc2nc(N3CCNCC3)ccc2c1,inactive
11,NC(=O)CN1CCCC1=O,inactive
12,C[C@H](N)[C@H](O)c1ccc(O)c(O)c1,inactive
13,OC(c1ccccc1)(c1ccccc1)C1CCNCC1,inactive
